Assay outcomes (PubChem)
Hits are enriched below; roughly 19% of the tested compounds scored in any of these assays.
IL-1B inflam inh: qHTS for Inhibitors of Inflammasome Signaling: IL-1-beta AlphaLISA Primary Screen | THP-1 LPS/ATP IL-1B secretion, AlphaLISA, 16 h; stronger effect = lower value | activity change, % at 57.5 µM | hit rate 4.7% among 360,000 | AID 743279, 2014; in the data active = activity change below about -50%; inconclusive = mostly about -30% to -49%; also: % is scaled to controls: 0 for no effect and ±100 for the full control effect
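Secreted IL-1B measured by AlphaLISA bead assay after 16 h compound exposure of THP-1 cells; compounds (final up to 57.5 uM) added 1 h before LPS (250 ng/mL) and ATP (1.25 mM) stimulation; lower signal means less secretion.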
TDP1 cell CPT: qHTS for Inhibitors of human tyrosyl-DNA phosphodiesterase 1 (TDP1): qHTS in cells in presence of CPT; chicken DT40 Tdp1-/-;hTDP1 cells + 20 nM CPT, ATP luminescence, 48 h; Potency, µM (doses to about 46.2 µM), for inactives: at the highest dose activity change, negative = growth inhibition, hits mostly inhibitors; hit rate 12% among 420,000; also: potency is read from the fitted curve at half-maximal effect; % is scaled to controls: 0 for no effect and ±100 for the full control effect; nearly all actives have a fitted effect of over 55% in size
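Chicken DT40 Tdp1-/- cells stably complemented with human TDP1 were seeded at 400 cells/well in medium containing 20 nM camptothecin, exposed to pin-transferred compounds, and grown at 37 °C for at least 48 hr. Viability was read as ATP luminescence.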
TGFb SMAD3 inh: qHTS for Inhibitors of TGF-b; hit rate 1.2% among 410,000; Potency, µM (doses to about 46.1 µM), for the others: top-dose activity, negative = inhibition, most hits filed as inhibitors; HepG2 CAGA-GFP TGF-b/SMAD3 reporter, GFP fluorescence, 18 h; TGF-beta stimulated, 500 pg/mL final; also: potency is read from the fitted curve at half-maximal effect; % is scaled to controls: 0 for no effect and ±100 for the full control effect; nearly all actives have a fitted effect of over 65% in size
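Smad-responsive CAGA-GFP expression was quantified in HEPG2 cells exposed to compounds and 500 pg/mL final TGF-beta for 18 h at 37 degrees C; unstimulated wells defined full inhibition.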
S-ASM inh: Inhibitors of Secretory Acid Sphingomyelinase (S-ASM): qHTS; Sphingomyelin phosphodiesterase (Homo sapiens), P17405; placental ASM, HMU-PC fluorogenic substrate, 60 min; Potency, µM (highest dose often 57.5 µM), for the others: at the top dose activity change, negative = inhibition, hits mostly inhibitors; hit rate 0.006% among 340,000; also: potency is read from the fitted curve at half-maximal effect
Target sequence (P17405 47-631 limits assumed): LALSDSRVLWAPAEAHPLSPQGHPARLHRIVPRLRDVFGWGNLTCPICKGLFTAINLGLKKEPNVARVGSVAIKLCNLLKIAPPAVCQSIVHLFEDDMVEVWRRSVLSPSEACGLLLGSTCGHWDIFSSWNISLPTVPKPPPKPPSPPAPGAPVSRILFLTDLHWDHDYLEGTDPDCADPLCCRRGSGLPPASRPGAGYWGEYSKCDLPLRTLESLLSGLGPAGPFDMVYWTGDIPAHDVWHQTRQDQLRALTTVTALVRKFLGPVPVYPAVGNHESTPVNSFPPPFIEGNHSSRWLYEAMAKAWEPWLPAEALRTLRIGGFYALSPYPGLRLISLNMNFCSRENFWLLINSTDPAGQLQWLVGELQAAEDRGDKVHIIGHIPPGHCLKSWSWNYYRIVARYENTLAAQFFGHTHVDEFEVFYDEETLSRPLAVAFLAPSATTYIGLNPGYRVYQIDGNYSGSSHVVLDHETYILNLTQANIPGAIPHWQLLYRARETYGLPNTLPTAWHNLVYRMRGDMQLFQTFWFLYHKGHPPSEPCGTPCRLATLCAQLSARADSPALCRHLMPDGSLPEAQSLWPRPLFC
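qHTS format. ASM enzyme prepared from human placenta hydrolyses the fluorogenic substrate HMU-PC0 (9 uM final) over 60 min at 37 °C after a 10 min compound preincubation.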
DT40 TDP1 no CPT: qHTS for Inhibitors of human tyrosyl-DNA phosphodiesterase 1 (TDP1): qHTS in cells in absence of CPT; DT40 Tdp1-/- hTDP1 cells, no CPT, ATP luminescence, 48 h; Potency, µM (doses to about 46.2 µM), inactives show top-dose activity change, negative = growth inhibition, most hits filed as inhibitors; hit rate 15% among 420,000; AID 686978, 2013; also: potency is read from the fitted curve at half-maximal effect; % is scaled to controls: 0 for no effect and ±100 for the full control effect; nearly all actives have a fitted effect of over 55% in size
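Chicken DT40 Tdp1-/- cells complemented with human TDP1, screened without camptothecin (DMSO vehicle only), 400 cells/well. Compounds pin-transferred, cells incubated at 37 °C for at least 48 hr. Growth read as ATP-dependent luminescence (CellTiter-Glo, 30 min at RT).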
HepG2 tox: qHTS for Inhibitors of TGF-b: Cytotox Counterscreen. hit rate 0.76% among 410,000. HepG2 CAGA-GFP viability, ATP luminescence, 18 h. Potency, µM (series often up to 46.1 µM), for inactives: at the highest dose activity change, negative = cytotoxicity, usual class: cytotoxic. AID 588856, 2011; also: potency is read from the fitted curve at half-maximal effect
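HepG2 CAGA-GFP cells (1000/well, DMEM with 1% FBS) received compound, then TGF-beta at 500 pg/mL final, and were incubated 18 hours at 37 degrees C. Viability was read by CellTiter-Glo luminescence. Media-only wells were set as complete cell-killing and DMSO as no toxicity.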
An asterisk follows results filed as active; u = inconclusive; x = no result shown; [ ] = dose if it differs, or a comment. Unless noted, calls follow the shape of the dose curve; as a rule, active = well fitted curve in the direction sought with a large enough effect; inconclusive = small, poorly fitted or top-dose-only effect, or another doubt; inactive = no such curve, though single readings can be large; an effect the other way counts as inactive or inconclusive.

SMILES | IL-1B inflam inh | TDP1 cell CPT | TGFb SMAD3 inh | S-ASM inh | DT40 TDP1 no CPT | HepG2 tox
CCOc1ccc(N(CC(=O)Nc2ccccc2C)S(=O)(=O)c2c(C)noc2C)cc1 | 29 | 4.6µM* | u | -4% | 2.9µM* | 4%
COc1cccc(NCc2nnc(SC(C(=O)N(C)C)c3ccccc3)n2C2CCCCC2)c1 (stereo not given) | x | 6% | 0% | x | -27% | 2%
CSC(=S)N/N=C/c1ccccc1 | 25 | u | -13% | 0% | u | -26%
COc1ccc(N(CC(=O)Nc2ccc3c(c2)OCO3)S(=O)(=O)c2ccc(F)cc2)cc1 | 0 | u | -2% | -2% | u | -16%
COc1ccc(N(CC(=O)Nc2cccc(N(C)S(C)(=O)=O)c2)S(=O)(=O)c2ccccc2)cc1Cl | -1 | 10µM* | u | 0% | 21µM* | -32%
COc1cccc(N2C(=O)CSC23C(=O)N(CC(=O)Nc2cc(C)ccc2C)c2ccccc23)c1 (stereo not given) | x | u | -4% | x | u | -6%
O=C(NCc1cccnc1)c1ccc(N2CCOCC2)c([N+](=O)[O-])c1 | 47 | u | -14% | 0% | 16µM* | -3%
O=C(c1ccco1)N1CCN(Cc2cn[nH]c2-c2cccc3ccccc23)CC1 | -16 | u | 17% | 4% | 23µM* | 25%
Cc1ccc(CNC(=O)c2c(Nc3c(C)cccc3C)sc(C(=O)c3ccccc3)c2N)cc1 | x | 8.2µM* | 13µM* | x | 15µM* | -60%
CC1Cc2cc(/C=C3/SC(=S)NC3=O)ccc2O1 (stereo not given) | 18 | 0% | 22% | -3% | 18µM* | -5%
CN=C1C=CC(=C(c2ccc(N(C)C)cc2)c2ccc(N(C)C)cc2)C=C1 | x | 0.21µM* | x | x | 0.21µM* | x
CC(C)(C)C1CCC(=NNc2nc3ccccc3[nH]2)CC1 (stereo not given) | 75 | -15% | -15% | 6% | u | -21%
CN1CCN(NC(=S)Nc2ccc(Oc3ccccc3)cc2)CC1 | -4 | -3% | -17% | 2% | u | -16%
COC(=O)C1=C(C)N(Cc2ccccc2)C(=NCCc2c[nH]c3ccccc23)N[C@H]1c1ccccc1 | u | u | u | -11% | 21µM* | 10µM*
CC(=O)N1CCc2cc(S(=O)(=O)NC(C(=O)Nc3ccc(C)cc3C)C(C)C)ccc21 (stereo not given) | x | -4% | -10% | x | u | -18%
CC(C)Oc1ccc(CNC(=O)C(C)n2ccc3cc(S(=O)(=O)N4CCCCCC4)ccc32)cc1 (stereo not given) | x | u | 1% | x | 21µM* | 10%
COc1ccccc1CNC(=O)/C(C#N)=C/c1ccc(OC)c(OC)c1OC | 0 | -12% | -1% | 4% | -13% | -41%
O=[N+]([O-])c1nn(-c2ccc(Cl)cc2)n(O)c1=NCc1ccccc1Cl | -4 | -18% | 0% | -6% | u | -45%
COc1ccccc1CNC(=O)CCc1c(C)c2cc3c(C)coc3cc2oc1=O | x | u | -12% | x | u | -16%
CC(C)Cn1c(C(C)NC(=O)Cc2ccccc2)nc2ccccc21 (stereo not given) | -1 | 12µM* | 1% | 7% | 6.5µM* | -1%
CC(NS(=O)(=O)c1ccc(Cl)cc1)C(=O)OCC(=O)c1ccc[nH]1 (stereo not given) | 0 | -1% | -2% | 1% | 5% | -3%
Cc1nn(-c2ccc(N3CCCCC3)nn2)c(C)c1CCC(=O)NCc1ccccc1 | x | u | u | x | u | 2%
CC(=O)c1cccc(NC(=O)CN(c2cc(C)cc(C)c2)S(=O)(=O)c2c(C)noc2C)c1 | x | 16µM* | u | x | 18µM* | -31%
Cc1oc2ccc(O)c(CN3CCN(Cc4ccccc4)CC3)c2c1C(=O)Nc1cccc(Cl)c1C | x | 16µM* | 0% | x | -77% | -6%
